The results in this text go back to the supplement of paper PMC7156485.

Counter-ions that a name gives are not always drawn. A number with no mark means an inactive call.
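Also: TDF is a line of transformed human dermal fibroblasts of mesenchymal origin.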

The test deals with HCC1569. As to the kind of experiment: H1.0 immunofluorescence intensity relative to DMSO (% of DMSO); higher = stronger H1.0 induction, active = 140 or more. Particulars: concentration: 10 µM; 24 h. In outline: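 In 384-well plates holding 800 HCC1569 or TDF cells per well in RPMI with 10% FBS, compounds were tested at 10 µM for 24 h at 37 °C in triplicate. Fixation used 3.7% formaldehyde. Staining used a rabbit anti-H1.0 antibody with an AlexaFluor 647 secondary, plus DAPI. Each value, H1.0 nuclear intensity or cell number, is a median of replicates shown as percent of the plate control, and HCC1569 values were smoothed for positional effects.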
As for `CC1OC(Oc2c(-c3ccc(O)c(O)c3)oc3cc(O)cc(O)c3c2=O)C(O)C(O)C1O` (stereo not given) [Quercitrin], the H1.0 immunofluorescence intensity is 99.1.
To `CC(N)C1CCC(C(=O)Nc2ccncc2)CC1.Cl.Cl.O` (stereo not given) belongs 102; to `CCCC(=O)O[C@]1(C(=O)CO)CC[C@H]2[C@@H]3CCC4=CC(=O)CC[C@]4(C)[C@H]3[C@@H](O)C[C@@]21C` [(11beta)-11,21-dihydroxy-3,20-dioxopregn-4-en-17-yl butyrate], 102; to `COC(=O)c1c(C)[nH]c(C)c1C(=O)c1ccccc1Cc1ccccc1`, 129.
To `Br.Br.N=C(N)SCCc1ccc(CCSC(=N)N)cc1` [1,4-PBIT dihydrobromide] belongs 105; to `CCCCCCCCCCC(=O)O` [Undecanoic acid], 103.
To `CCCCOC(=O)NS(=O)(=O)c1sc(CC(C)C)cc1-c1ccc(Cn2c(CC)nc3c(C)cc(C)nc32)cc1` belongs 100; to `Cc1cc(CS(=O)(=O)c2ccccc2)cc(OCc2ccc(CN3CCC[C@@H]3CO)cc2)c1` [PF-543 hydrochloride], 122; to `CN1CCN(CCCN2c3ccccc3Sc3ccc(C(F)(F)F)cc32)CC1.Cl.Cl` [Trifluoperazine dihydrochloride], 141 (active).
Take `CC1=C(CC(=O)O)c2cc(F)ccc2C1=Cc1ccc(S(C)(=O)=O)cc1` [Sulindac sulfone]: the H1.0 immunofluorescence intensity was 103.
Turning to `COC1C=COC2(C)Oc3c(C)c(O)c4c(O)c(cc([O-])c4c3C2=O)NC(=O)C(C)=CC=CC(C)C(O)C(C)C(O)C(C)C(OC(C)=O)C1C.[Na+]` (stereo not given), the H1.0 immunofluorescence intensity was 97.5.
Regarding `COC(=O)C1C(O)CCC2CN3CCc4c([nH]c5ccccc45)C3CC21` (stereo not given) [Corynanthine], the H1.0 immunofluorescence intensity is 95.3.
To `CC(N=C(NC#N)Nc1ccncc1)C(C)(C)C` (stereo not given) [Pinacidil] belongs 101; to `Nc1nc(=O)c2ncn(COC(CO)CO)c2[nH]1` [Ganciclovir], 99.6; to `O=C(NCCO[N+](=O)[O-])c1cccnc1` [Nicorandil], 107.
In the case of `Cc1c(C)c2c(c(C)c1O)CCC(C)(C(=O)O)O2` (stereo not given) [Trolox] it was 91.3; in that of `CC[n+]1c(C=CN(C)c2ccccc2)n(-c2ccccc2)c2ccc(-c3nc4ccccc4s3)cc21.[I-]` [Akt Inhibitor IV], 66.5.
To `CC(=O)CC/C=C(\C)CC/C=C(\C)CC/C=C(\C)CCC=C(C)C` belongs 105; to `O=c1[nH]ccc2c(S(=O)(=O)N3CCCNCC3)cccc12`, 104; to `NC1CCCCC1N.O=C([O-])C(=O)[O-].[Pt+2]` (stereo not given) [Oxaliplatin], 121.
`CC(C)NCC(O)c1ccc(O)c(O)c1.O=C(O)C(O)C(O)C(=O)O` (stereo not drawn) [R(-)-Isoproterenol (+)-bitartrate]: the H1.0 immunofluorescence intensity was 120.
In the case of `CCCCCC=CCC=CCCCCCCCCCC(=O)O` [Eicosadienoic acid] it was 96.4.
As to `CCCCCCCCCCCC=CCC=CCCCC(=O)O` [Eicosa-5,8-dienoic acid (20:2 n-12)], the H1.0 immunofluorescence intensity was 105.
In the case of `Cc1ccc(C)c(-c2cc(C(F)(F)F)nn2-c2ccc(S(N)(=O)=O)cc2)c1`, the H1.0 immunofluorescence intensity is 101.
For `COc1ccc2[nH]cc(CCNC(C)=O)c2c1` [Melatonin], the H1.0 immunofluorescence intensity is 93.4.
As for `Cl.O.O=C(O)CN(CCN(CC(=O)O)Cc1ccccc1O)Cc1ccccc1O`, the H1.0 immunofluorescence intensity is 90.1.
Consider `O=C1CSc2ccccc2N1Cc1cccc(C(F)(F)F)c1` [4-[3-(trifluoromethyl)benzyl]-2H-1,4-benzothiazin-3(4H)-one], for which the H1.0 immunofluorescence intensity is 105.
In the case of `CC(C)(C)c1nc2c3cc[nH]c(=O)c3c3cc(F)ccc3c2[nH]1` [JAK Inhibitor I] it was 126.
Take `CC1(C)NC(=O)N(c2ccc([N+](=O)[O-])c(C(F)(F)F)c2)C1=O` [Nilutamide]: the H1.0 immunofluorescence intensity was 100.
To `COc1c(N2CCNC(C)C2)c(F)cc2c(=O)c(C(=O)O)cn(C3CC3)c12` (stereo not given) [Gatifloxacin] belongs 107; to `Cc1nc(C(=O)N2CCC[C@H]2Cc2nnc(-c3ccccc3)o2)c(-c2ccccc2F)s1`, 95.5; to `Cc1ccc(NC(=O)c2ccc(CN3CCN(C)CC3)cc2)cc1Nc1nccc(-c2cccnc2)n1` [Imatinib], 103.
Regarding `CC(C)=CCCC(C)=CCCC(C)=CCCC(C)=CCCC(C)=CCCC(C)=CCCC(C)=CCCC(C)=CCCC(C)=CCO` [Solanesol], the H1.0 immunofluorescence intensity is 93.9.
Regarding `COc1cc(C(=O)OC2CC(C)=CCCC(C)=CC(O)C2C(C)C)ccc1O` (stereo not given) [Tschimganidin], the H1.0 immunofluorescence intensity is 86.8.
As for `COc1cc(/C=C/C(=O)O)ccc1O` [Ferulic acid], the H1.0 immunofluorescence intensity was 92.2.
Consider `CC(=O)N1CCN(C(=O)/C=C/c2ccc(Sc3ccccc3C(C)C)c([N+](=O)[O-])c2)CC1`, for which the H1.0 immunofluorescence intensity is 123.
As for `CC1CC2OC2C=CC=CC(=O)Cc2c(Cl)c(O)cc(O)c2C(=O)O1` (stereo not given) [Radicicol], the H1.0 immunofluorescence intensity is 121.
In the case of `CNC(=O)c1cc(Oc2ccc(NC(=O)Nc3ccc(Cl)c(C(F)(F)F)c3)cc2)ccn1` [Sorafenib] it was 68.6.
In the case of `COc1cc2ncnc(Nc3ccc(F)c(Cl)c3)c2cc1OCCCN1CCOCC1` it was 112; in that of `NC1CONC1=O` (racemic) [DL-Cycloserine], 92.3.
